Pf growth 48h: P. falciparum growth inhibition at 48 hours (one generation); P. falciparum luciferase growth in erythrocytes, 48 h; Potency, µM (doses to about 28.7 µM), actives largely listed as inhibitors; 310,000 compounds, 5.9% hits; AID 504832
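Read-out is firefly luciferase luminescence from an integrated reporter in P. falciparum, so falling signal marks reduced parasite growth. Infected erythrocytes were at 2% hematocrit and 0.1% parasitemia (final) in Albumax-supplemented RPMI 1640.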
Shiga toxin inh: blocks Shiga toxin action in Vero cells. AID 2315. Vero cells, Shiga toxin protein synthesis inhibition reporter. inhibition, % at 38.7 µM. 290,000 compounds, 9.2% hits; in the data active = inhibition mostly above about 28%, no sharp cut-off; inactive = mostly below about 43%
Cycloheximide cs: affects cycloheximide protein synthesis inhibition readout, counter-screen | 300,000 compounds, 12% hits | max response, % | AID 2314 | cell reporter, cycloheximide protein synthesis inhibition counterscreen; in the data active = max response mostly above about 13%, no sharp cut-off; inactive = mostly below about 14%; also: read at 38.3 µM for the half of the compounds with a filed dose
Pf growth 96h: P. falciparum growth inhibition at 96 hour, primary screen for plastid delayed-death inhibitors | P. falciparum luciferase reporter growth, 96 h | Potency, µM (doses to about 28.7 µM), hits mostly inhibitors | 320,000 compounds, 6.9% hits
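Cell-based qHTS: luciferase-tagged P. falciparum in erythrocytes (2% hematocrit, 0.05% parasitemia final) incubated with compounds for 96 hours, 37 C, 5% CO2; luciferase detection reagent then added and luminescence measured.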
Hits are given with their value; - = inactive; ? = inconclusive; . = not tested or not shown; [ ] = dose if it differs, or a comment. A selection: hits, their analogues and other compounds. The true share with any hit is near 21%. Unless noted, calls follow the shape of the dose curve; as a rule, active = well fitted inhibition curve with a large enough effect; inconclusive = small, poorly fitted or top-dose-only effect, or another doubt; inactive = no such curve, though single readings can be large or run the other way.

SMILES | Pf growth 48h | Shiga toxin inh | Cycloheximide cs | Pf growth 96h
CCOc1c(C)cc(S(=O)(=O)NCc2ccccn2)c(C)c1C | - | - | - | -
COc1ccc(C(C)=O)cc1COC(=O)c1cccnc1SC | - | - | - | -
CCCn1c(O)c(N=NC(=O)c2cccnc2)c2cc(Br)ccc21 | 5.86µM | - | - | 5.86µM
CCC(CC)C(=O)Nc1ccc(-c2cn3cccnc3n2)cc1 | - | 31 | 14 | -
CC1=CC(C)(C)Nc2ccc(OS(=O)(=O)c3ccc(C)cc3)cc21 | ? | 40 | - | ?
N#Cc1c(/N=C/c2ccc(-c3ccccc3C(=O)O)o2)sc2c1CCCC2 | . | 111 | 60 | -
N#CCN(C(=O)COC(=O)CCCNC(=O)c1ccc(Cl)cc1)c1ccccc1 | - | . | . | -
CC1C(=O)C(C)C(c2ccccc2F)NC1c1ccccc1F (stereo not given) | - | - | - | ?
CC(C)C(=O)Nc1ccc2c(c1)nc(CCN1CCN(c3ccccn3)CC1)n2C | - | - | - | -
CCOC(=O)C1CCN(C(=O)CSc2cc(=O)n(CC)c3ccccc23)CC1 | - | - | - | 0.0033µM
Cc1ccc(Cn2c(=N)c(C(=O)NCCN3CCOCC3)cc3c(=O)n4ccccc4nc32)cc1 | ? | - | - | ?
COc1ccc(CC(=O)Nc2sc3c(c2C(N)=O)CCCC3)cc1 | . | - | - | -
CCN1CCN(c2ccc(S(=O)(=O)N3CCCCC3)cc2NC(=O)COc2cc(C)ccc2Cl)CC1 | 11.7µM | . | . | 1.85µM
CC(=O)NC(=S)NNC(=O)COc1ccc([N+](=O)[O-])cc1 | - | - | - | ?
c1cncc(CSc2ccc(-c3ccc4c(c3)OCO4)nn2)c1 | - | 99 | 57 | -
OCCCNc1cc(-c2ccnc(Nc3cccc(Cl)c3)n2)ccn1 | 0.738µM | 36.9 | 23.3 | 0.415µM
CCc1ccc(-c2nc(CCl)cs2)cc1 | - | 90 | 37 | -
Cc1ccc(CNC(=O)CCc2nnc(Cc3ccc(-c4ccccc4)cc3)o2)o1 | - | - | - | -
COc1ccc2[nH]c(=O)c(CN(CC3CCCO3)S(=O)(=O)c3ccccc3)cc2c1 (stereo not given) | - | - | - | 1.7µM
CCCC(=O)Oc1ccc(-c2nccc(C(OC)OC)n2)cc1 | - | 51.9 | - | -
Nc1cc(Cl)nnc1Cl | - | - | - | -
COc1ccc(CNc2nc(=S)[nH]c3cc(OC)c(OC)cc23)cc1 | - | - | - | -
CCOc1ccc(NC(=O)CN(C)C(=O)C2CCCC2)cc1OCC | - | - | - | -
O=[n+]1c2c(n([O-])c3cc(F)c(N4CCCC4)cc31)CCCC2 | - | 61 | 30 | ?
Cc1cccc(CS(=O)(=O)c2ncc(Cl)c(C(=O)Nc3nnc(C(C)C)s3)n2)c1 | ? | 45 | 54 | ?
SMILES | Pf growth 48h | Shiga toxin inh | Cycloheximide cs | Pf growth 96h
CC(C)(CNC(=O)c1cccs1)N1CCOCC1 | - | . | . | ?
CCCn1nnc(NC(=O)c2ccc(F)cc2)n1 | - | 57 | 48 | -
CC(C)(C)c1ccc(N2C(=O)CSC2c2cccnc2)cc1 (stereo not given) | 1.2µM | - | - | ?
S=c1[nH]c(-c2ccccc2)cn1/N=C/c1cccc2ccccc12 | ? | - | - | ?
O=C1C2C3C=CC(CC3)C2C(=O)N1/N=C/c1ccc(O)c(O)c1 (stereo not given) | - | - | - | -
O=C(COC(=O)c1cccs1)NCc1ccccc1 | . | - | 25 | ?
COc1ccc(CN2CCC(Oc3ccc(C(=O)NCc4ccccn4)cc3)CC2)c(F)c1 | - | - | - | ?
NS(=O)(=O)c1ccc(-c2ccc(/C=N/NC(=O)c3ccc([N+](=O)[O-])cc3)o2)cc1 | - | - | - | -
Nc1nc(-c2ccccc2)[nH]c(=O)c1N | - | 30 | 26 | -
CN(Cc1ccccc1)C(=O)COc1ccc(C(C)(C)C)cc1 | - | 57.2 | 27.4 | -
O=c1[nH]c2cc3c(cc2cc1C(c1nnnn1Cc1ccccc1)N1CCN2CCCC2C1)OCCO3 (stereo not given) | ? | - | - | 12µM
COc1cc(OC)cc(C(=O)N[C@H](C(=O)OCC(=O)NC(=O)c2cccn2C)C(C)C)c1 | - | - | - | -
N=c1c(C(=O)NCCc2ccccc2)cc2c(=O)n3ccccc3nc2n1Cc1ccco1 | 2.3µM | - | - | -
COc1ccc(C2=NOC(CNC(=S)N3CCOCC3)C2)cc1 (stereo not given) | - | 57 | 34 | -
CCNC(=S)N/N=C/c1ccc(OCC(=O)Nc2ccc(C)cc2)cc1 | . | - | - | ?
CCN(CC)CCNC(=O)c1cn(CC)c2cc(N3CCN(C(=O)c4ccco4)CC3)c(F)cc2c1=O | - | - | - | -
CCc1nccn1S(=O)(=O)c1ccccc1[N+](=O)[O-] | - | - | - | -
CCCOc1ccc(/C=N/Nc2ccccn2)cc1OC | - | 88 | 50 | -
Cc1ccc(O)c(N=Cc2cccs2)c1 | ? | 38 | 29 | -
Clc1ccc2c(c1)C(c1ccccc1Cl)=NCc1nnc(N3CCN(CCSc4ccccc4)CC3)n1-2 | - | - | - | -
COc1ccc(CNC(=O)CCS(=O)(=O)c2ccc3c(c2)NC(=O)CS3)cc1 | - | - | - | 15µM
CCOc1cc(/C=C/c2nc3ccccc3s2)ccc1OCC(=O)N1CCOCC1 | - | 37 | 16 | -
Cc1cc(C)c(S(=O)(=O)c2ccccc2)c(=O)[nH]1 | - | - | 18 | -
CC(=O)Nc1ccc(NCc2cccs2)cc1 | - | - | - | ?
C/C(=N\O)c1ccc(N2C(=O)C3CC=C(Cl)CC3C2=O)cc1 (stereo not given) | - | 80 | 37 | 5.2µM
SMILES | Pf growth 48h | Shiga toxin inh | Cycloheximide cs | Pf growth 96h
CCn1c(SC(C)C(=O)Nc2ccc3c(c2)OCCO3)nnc1C1CC1 (stereo not given) | - | . | . | -
S=C(Nc1ccc2nsnc2c1)N1CCCC1 | ? | 88.7 | 45.8 | -
O=C(/C=C/c1ccc(O)c(O)c1)OC(Cc1ccc(O)c(O)c1)C(=O)O (stereo not given) | ? | - | - | -
Cn1c(O)c(N=NC(=O)CNC(=O)c2cccnc2)c2ccccc21 | - | - | - | -
O=C(CCSc1nnc(-c2ccc(O)cc2)o1)N1CCOCC1 | - | - | - | -
CCn1cc(S(=O)(=O)NCc2ccc(OC)cc2)cn1 | - | - | - | -
Cc1c(Cc2ccccc2)c(=O)oc2c(C)c(OCC(=O)NCC3CCC(C(=O)O)CC3)ccc12 (stereo not given) | ? | - | - | -
CCOC(=O)NC(=S)Nc1ccc(C(C)(C)C)cc1Br | ? | - | 22 | ?
O=C(/C=C/c1ccco1)NC(=S)Nc1ccccc1N1CCCC1 | 2.6µM | - | - | -
CCC(O)(CC)C(=O)N=Nc1c(O)[nH]c2ccccc12 | - | - | - | -[5.75 µM]
O=C(CCSc1ccccc1)Nc1nc2c(s1)CCCC2 | - | 162 | 31 | .
Cc1cc(N/C(=N\S(=O)(=O)c2ccc(F)cc2F)c2ccccc2)no1 | - | - | - | .

Source: PubChem BioAssay
